Laboratory results taken from PubChem BioAssay (NCATS).
Values joined by “and” are separate entries in the source; they are usually repeats but may differ in a detail not shown here. Equal values may be shown once. Results filed as inconclusive are left out. Active and inactive are the calls of the source. Calls come from the whole dose curve; as a rule, active = well fitted curve in the direction sought with a large enough effect; inconclusive = small, poorly fitted or top-dose-only effect, or another doubt; inactive = no such curve, though single readings can be large; an effect the other way counts as inactive or inconclusive.

What was measured:
MKL-1 = experiment: qHTS assay to identify novel small-molecules to repurpose for Merkel cell carcinoma treatment (AID 1296009); conditions: MCC and control cell lines, CellTiter-Glo viability, 72 h; series mostly up to 46 µM; note: nearly all actives have a fitted effect of over 60% in size; note: potency is the fitted concentration of half-maximal effect
Procedure, shortened: (§1)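 Viability readout: ATP luminescence (CellTiter-Glo) after 72 hr drug exposure at 37 degree celsius. Dose-response format was 8 points for NPC and 11 points for MIPE; data normalized to in-plate controls.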

MKL-2 = experiment: as above; conditions: MCC and control cell lines, CellTiter-Glo viability, 72 h; series mostly up to 46 µM
Procedure, shortened: as §1

NIH3T3 = experiment: as above; conditions: MCC and control cell lines, CellTiter-Glo viability, 72 h; at 44.8 µM (top of the series) unless noted
Procedure, shortened: as §1

UISO = experiment: as above; conditions: MCC and control cell lines, CellTiter-Glo viability, 72 h; series mostly up to 46 µM
Procedure, shortened: as §1

WaGa = experiment: as above; conditions: MCC and control cell lines, CellTiter-Glo viability, 72 h; series mostly up to 46 µM
Procedure, shortened: as §1

C33A = experiment: Primary qHTS to identify gynecologic anti-cancer compounds using libraries of approved drugs and bioactive compounds (AID 1345084); conditions: Gynecologic cancer cell panel viability, ATPlite luminescence, 48 h; series mostly up to 57.5 µM; note: nearly all actives have a fitted effect of over 55% in size
Procedure, shortened: (§2)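 Cell viability after 48 h drug treatment, ATPlite luminescence readout; five doses.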

CAOV3 = experiment: as above; conditions: Gynecologic cancer cell panel viability, ATPlite luminescence, 48 h; series mostly up to 57.5 µM
Procedure, shortened: as §2

CASKI = experiment: as above; conditions: Gynecologic cancer cell panel viability, ATPlite luminescence, 48 h; series mostly up to 57.5 µM
Procedure, shortened: as §2

Es-2 = experiment: as above; conditions: Gynecologic cancer cell panel viability, ATPlite luminescence, 48 h; series mostly up to 57.5 µM
Procedure, shortened: as §2

HeLa = experiment: as above; conditions: Gynecologic cancer cell panel viability, ATPlite luminescence, 48 h; series mostly up to 57.5 µM
Procedure, shortened: as §2

Hek293T = experiment: as above; conditions: Gynecologic cancer cell panel viability, ATPlite luminescence, 48 h, control line for the selectivity index; series mostly up to 57.5 µM
Procedure, shortened: as §2

JEG-3 = experiment: as above; conditions: Gynecologic cancer cell panel viability, ATPlite luminescence, 48 h; series mostly up to 57.5 µM
Procedure, shortened: as §2

OV90 = experiment: as above; conditions: Gynecologic cancer cell panel viability, ATPlite luminescence, 48 h; series mostly up to 57.5 µM
Procedure, shortened: as §2

PA-1 = experiment: as above; conditions: Gynecologic cancer cell panel viability, ATPlite luminescence, 48 h; series mostly up to 57.5 µM
Procedure, shortened: as §2

SKOV3 = experiment: as above; conditions: Gynecologic cancer cell panel viability, ATPlite luminescence, 48 h; series mostly up to 57.5 µM
Procedure, shortened: as §2

Tov-21-G = experiment: as above; conditions: Gynecologic cancer cell panel viability, ATPlite luminescence, 48 h; series mostly up to 57.5 µM
Procedure, shortened: as §2

Tov112D = experiment: as above; conditions: Gynecologic cancer cell panel viability, ATPlite luminescence, 48 h; series mostly up to 57.5 µM
Procedure, shortened: as §2

[1] = Drug repurposing screens with cells derived from glioblastoma tumor samples (AID 1345199); conditions: GBM patient neurospheres viability, ATP luminescence, 48 h; note: nearly all actives have a fitted effect of over 40% in size; note: potency is the fitted concentration of half-maximal effect
Procedure, shortened: (§3)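 Primary testing used CD133+ neurospheres from four GBM patients, seven concentrations, 48 h exposure and ATP-based viability; confirmation added three slower-growing patient lines.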

astro = experiment: as above; conditions: viability, ATP luminescence, 48 h; series mostly up to 45.9 µM
Procedure, shortened: as §3

[2] = at 45.9 µM (top of the series), tumour line B
[3] = at 45.9 µM (top of the series), tumour line D
[4] = at 46 µM (top of the series), tumour line A
[5] = at 46.1 µM (top of the series), tumour line C
[6] = at 20 µM (top of the series), tumour line C
[7] = at 21.2 µM (top of the series), tumour line B
[8] = at 21.2 µM (top of the series), tumour line D
% is set by controls: 0 for no effect and ±100 for the full control effect.

Nc1ccc(C(=O)O)c(O)c1
inactive: Potency (MKL-1) | Potency (MKL-2) | outcome (NIH3T3) | Potency (UISO) | Potency (WaGa) | Potency (C33A) | Potency (CAOV3) | Potency (CASKI) | Potency (Es-2) | Potency (HeLa) | Potency (Hek293T) | Potency (JEG-3) | Potency (OV90) | Potency (PA-1) | Potency (SKOV3) | Potency (Tov-21-G) | Potency (Tov112D) | activity, negative = cell killing [1, 2] -5.49% | activity, negative = cell killing [1, 3] 3.71% | activity, negative = cell killing [1, 4] -9.87% | activity, negative = cell killing [1, 5] -6.08% | Potency (astro)

CO[C@@]1(NC(=O)Cc2cccs2)C(=O)N2C(C(=O)O)=C(COC(N)=O)CS[C@@H]21
inactive: Potency (MKL-1) | Potency (MKL-2) | outcome (NIH3T3) | Potency (UISO) | Potency (WaGa) | Potency (C33A) | Potency (CAOV3) | Potency (CASKI) | Potency (Es-2) | Potency (HeLa) | Potency (Hek293T) | Potency (JEG-3) | Potency (OV90) | Potency (PA-1) | Potency (SKOV3) | Potency (Tov-21-G) | Potency (Tov112D) | activity, negative = cell killing [1, 2] 3.39% and 0.545% | activity, negative = cell killing [1, 3] -2.17% and -11.4% | activity, negative = cell killing [1, 5] -9.41% and -2.11% | Potency (astro)

CNC(=O)c1c(I)c(NC(=O)CCCCC(=O)Nc2c(I)c(C(=O)O)c(I)c(C(=O)NC)c2I)c(I)c(C(=O)O)c1I
inactive: Potency (MKL-1) | Potency (MKL-2) | Potency (UISO) | Potency (WaGa) | Potency (C33A) | Potency (CAOV3) | Potency (CASKI) | Potency (Es-2) | Potency (HeLa) | Potency (Hek293T) | Potency (JEG-3) | Potency (OV90) | Potency (PA-1) | Potency (SKOV3) | Potency (Tov-21-G) | Potency (Tov112D)

C[N+]1(C)[C@@H]2CC(OC(=O)[C@H](CO)c3ccccc3)C[C@H]1[C@@H]1O[C@@H]12 (some centres not stated)
inactive: Potency (MKL-1) | Potency (MKL-2) | Potency (UISO) | Potency (WaGa) | Potency (C33A) | Potency (CASKI) | Potency (Es-2) | Potency (HeLa) | Potency (Hek293T) | Potency (JEG-3) | Potency (OV90) | Potency (PA-1) | Potency (SKOV3) | Potency (Tov-21-G) | Potency (Tov112D)

Nc1ccc(O)c(C(=O)O)c1
inactive: Potency (MKL-1) | Potency (MKL-2) | outcome (NIH3T3) | Potency (UISO) | Potency (WaGa) | Potency (C33A) | Potency (CAOV3) | Potency (CASKI) | Potency (Es-2) | Potency (HeLa) | Potency (Hek293T) | Potency (JEG-3) | Potency (OV90) | Potency (PA-1) | Potency (SKOV3) | Potency (Tov-21-G) | Potency (Tov112D) | activity, negative = cell killing [1, 2] -12.4% | activity, negative = cell killing [1, 3] 5.07% | activity, negative = cell killing [1, 5] 2.81% | Potency (astro)

Cc1[nH]cnc1CN1CCc2c(c3ccccc3n2C)C1=O
inactive: Potency (MKL-1) | Potency (MKL-2) | Potency (UISO) | Potency (WaGa) | Potency (C33A) | Potency (CAOV3) | Potency (CASKI) | Potency (Es-2) | Potency (HeLa) | Potency (Hek293T) | Potency (JEG-3) | Potency (PA-1) | Potency (SKOV3) | Potency (Tov-21-G) | Potency (Tov112D) | activity, negative = cell killing [1, 2] -8.52% | activity, negative = cell killing [1, 3] -4.04% | activity, negative = cell killing [1, 5] -28.6% | Potency (astro)
active: Potency ([1]; tumour line A) 10 µM

CC(C(=O)O)c1ccc(C(=O)c2ccccc2)s1 (configuration not stated)
inactive: Potency (MKL-1) | Potency (MKL-2) | Potency (UISO) | Potency (WaGa) | Potency (C33A) | Potency (CAOV3) | Potency (CASKI) | Potency (Es-2) | Potency (HeLa) | Potency (Hek293T) | Potency (JEG-3) | Potency (OV90) | Potency (PA-1) | Potency (Tov-21-G) | Potency (Tov112D) | activity, negative = cell killing [1, 6] -11.8% | activity, negative = cell killing [1, 7] -9.92% | activity, negative = cell killing [1, 8] 4.8% | Potency (astro)

c1ccc2sc(SSc3nc4ccccc4s3)nc2c1
inactive: Potency (MKL-1) | Potency (MKL-2) | Potency (UISO) | Potency (WaGa) | Potency (C33A) | Potency (CAOV3) | Potency (CASKI) | Potency (Es-2) | Potency (HeLa) | Potency (Hek293T) | Potency (JEG-3) | Potency (OV90) | Potency (PA-1) | Potency (SKOV3) | Potency (Tov-21-G) | Potency (Tov112D) | activity, negative = cell killing [1, 2] -16.9% | activity, negative = cell killing [1, 3] -20.4% | activity, negative = cell killing [1, 4] -26.6% | activity, negative = cell killing [1, 5] -28% | Potency (astro)

CCCC(=O)OC[C@@H](OC(=O)CCC)[C@@H](OC(=O)CCC)[C@H](Cn1c2nc(=O)[nH]c(=O)c-2nc2cc(C)c(C)cc21)OC(=O)CCC
inactive: outcome (NIH3T3) | Potency (C33A) | Potency (CASKI) | Potency (Es-2) | Potency (HeLa) | Potency (Hek293T) | Potency (PA-1) | Potency (SKOV3) | Potency (Tov-21-G) | Potency (Tov112D) | activity, negative = cell killing [1, 5] -29.1% | Potency (astro)
active: Potency (MKL-1) 6.68 µM | Potency (MKL-2) 3.35 µM | Potency (WaGa) 4.22 µM | Potency ([1]; tumour line A) 8.91 µM | Potency ([1]; tumour line D) 12.6 µM

Cc1c(N)c(=O)n(-c2ccccc2)n1C
inactive: Potency (MKL-1) | Potency (MKL-2) | Potency (UISO) | Potency (WaGa) | Potency (C33A) | Potency (CAOV3) | Potency (CASKI) | Potency (Es-2) | Potency (HeLa) | Potency (Hek293T) | Potency (JEG-3) | Potency (OV90) | Potency (PA-1) | Potency (SKOV3) | Potency (Tov-21-G) | Potency (Tov112D) | activity, negative = cell killing [1, 6] -1.09% | activity, negative = cell killing [1, 7] -6% | activity, negative = cell killing [1, 8] -16.4% | activity, negative = cell killing ([1]; at 21.3 µM (top of the series), tumour line A) -17.4% | Potency (astro)

CCOc1ccc2nc(S(N)(=O)=O)sc2c1
inactive: Potency (MKL-1) | Potency (MKL-2) | outcome (NIH3T3) | Potency (WaGa) | Potency (C33A) | Potency (CAOV3) | Potency (CASKI) | Potency (Es-2) | Potency (HeLa) | Potency (Hek293T) | Potency (JEG-3) | Potency (OV90) | Potency (PA-1) | Potency (Tov-21-G) | Potency (Tov112D) | activity, negative = cell killing [1, 2] -0.995% | activity, negative = cell killing [1, 3] -17.7% | activity, negative = cell killing [1, 5] 1.48% | Potency (astro)
